# According to PubChem BioAssay (NCI):
# Compounds without any hit were thinned out: in the full panel of roughly 83,000, 20% have a hit.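 A percent growth of 40 corresponds to 60% growth inhibition; 0 means no net growth; -100 means all cells died. Active threshold: below 10.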 Unmarked numbers belong to inactive results. Activity calls are given as the source filed them.
# System: PC-3 prostate
# Assay: NCI-60 one-dose screen, 48 h (100 = growth as untreated, 0 = no growth, -100 = all killed)
# Conditions: 10 µM unless noted
# Description: Growth inhibition of the PC-3 human tumor cell line is measured as a screen for anti-cancer activity. Cells are grown in 96 well plates and exposed to the test compound for 48 hours. Compounds are tested at a single concentration, which is 10^-5 M for most compounds. The reported endpoint is percent growth (GI% or GIPRCNT), where numbers from 0 - 100% represent growth inhibition, and numbers from -100% - 0 represent cell death. For example, a value of 40 represents 60% growth inhibition. A value of 0 means no net growth occurred over the course of the experiment. A value of -40 indicates 40% of cells at the beginning of the experiment died by the end of the experiment. A value of -100 means all cells are dead at the end of the experiment.
# NCI-60 Human Tumor Cell Lines Screen was performed using the standard one-dose NCI protocol, which is described in more detail at https://dtp.cancer.gov/discovery_development/nci-60/default.htm.
# Compounds with GIPRCNT values below 10 were considered active. Activity score was based on GIPRCNT using the following formula: […]
# Score is 0 for GIPRCNT values of 100 or above, 50 for GIPRCNT values of 0, and 100 for GIPRCNT values of -100.
row,SMILES,growth
1,CCCCCCCCNC(=O)[C@@H](N)CSCOC(C)=O,75.9%
2,CCOC(=O)c1ccc2c(c1)c1c(C)c3cnccc3c(C)c1n2C,-21.7% (active)
3,C#Cc1cccc(Nc2nc(Cl)nc3cc(NC(=O)CCl)ccc23)c1,-85.6% (active)
4,COc1ccc(/C=C\c2cc(OC)c(OC)c(OC)c2)cc1OCC(=O)Nc1nc2ccccc2s1,31.1%
5,CC(C)(C)n1cc(-c2ccnc(NCCNS(=O)(=O)c3ccc(Br)cc3)c2)c(-c2cccc(O)c2)n1,25.4%
6,Cn1cc(-c2ccc3occ(-c4cccc(-c5ccncc5)c4)c3n2)cn1,19.6%
7,COc1cc(-c2ccc(-c3ccc(C(=N)N)s3)s2)cc(OC)c1OC,47.1%
8,Cn1cc(-c2nc(-c3c[nH]c4c(Cl)nccc34)cs2)c2ccccc21,86.1%
9,CCCCN(CCC#N)C(N)=O,91.2%
10,Cc1nc2ccccc2c(/C=C/c2ccc(Br)cc2)c1C(=O)/C=C/c1ccccc1,19.7%
11,COc1cc(OC)cc(C(=O)Nc2cnc(Nc3ccc(N4CCOCC4)nc3)nc2Oc2ccc(C(F)(F)F)cc2)c1,71.4%
12,COc1cc2c(cc1OC)CC[N+](CCC[N+](C)(C)C)=C2,83.9%
13,CCCCCC(C)(O)C(C(=O)O)c1ccccc1 (stereo not given),93.2%
14,Cn1cc(-c2nc(-c3c[nH]c4ccncc34)cs2)c2cc(F)ccc21,-73.1% (active)
15,COC(=O)c1c(C)nc(C)c2c1C(=O)C(Br)=C(NCCCCO)C2=O,62.5%
16,Cc1ccc2nc(/C=C/c3ccc(N(C)C)cc3)cc(C)c2c1,38.9%
17,O=C(OCC(O)(CO)C(=O)NC12CC3CC(CC(C3)C1)C2)c1ccc(Cl)cc1 (stereo not given),93.7%
18,O=C(/C=C/c1ccco1)Nc1ncc(Cc2ccc(F)cc2)s1,30.2%
19,Cc1ccc(C(F)(F)F)cc1N1CCN(C(=O)[C@H]2C[C@H]2c2ccc(C(F)(F)F)nc2)CC1,77.7%
20,CCOC(=O)/C(=C\c1ccccc1Cl)P(=O)(OCC)OCC,45.8%

row,SMILES,growth
1,Cn1cc(-c2ccc3c(Nc4cccc(NC(=O)Nc5cccc(F)c5)c4)ncnc3c2)cn1,33.6%
2,CCCCCN(CCCCC)CC(O)c1c(Cl)ccc2ccccc12 (stereo not given),75.2%
3,COC(=O)c1cc(-c2cc(OC)c(OC)c(OC)c2)[nH]c1N/N=C/c1c(Cl)cccc1Cl,12%
4,C#CCOC(=O)C(N)CSSCC(N)C(=O)O (stereo not given),91.6%
5,O=C1C=CC2(O)OC(c3ccccc3)CC(=O)C2=C1O (stereo not given),79.7%
6,O=C(Oc1ccccc1)c1cc(O)c(O)c(O)c1,70.4%
7,Cn1ccnc1C(=O)/C=C/c1ccc(C(=O)Nc2c(F)c(F)c(F)c(F)c2F)cc1,7.27% (active)
8,COc1ccc(Nc2nccc(Nc3ccc4[nH]ncc4c3)n2)cc1,13.5%
9,COc1ccc(N2C(=O)/C(=C/C(Cl)=C/c3ccc([N+](=O)[O-])cc3)SC2=S)cc1,2.17% (active)
10,C=C(C)[C@@H]1CC[C@]2(COC(=O)c3cccnc3)CC[C@]3(C)[C@H](CC[C@@H]4[C@@]5(C)CCCN(C(=O)c6cccnc6)C(C)(C)[C@@H]5CC[C@]43C)[C@@H]12,14.6%
11,Cc1ccc(C(=O)Nc2ccc(CN3CCN(C)CC3)c(C(F)(F)F)c2)cc1C#Cc1cnc(N)c2ccccc12,3.18% (active)
12,CCN(CC)CCN1C(=O)c2c(c(C)c3c(oc4cc(OC)ccc43)c2C)C1=O,92%
13,COc1cc(C(=O)n2nc(NCCCc3ccccc3)c3cc(N)ccc32)cc(OC)c1OC,79%
14,C=C1CC[C@@H]2[C@](C)(COC(C)=O)[C@H](OC(C)=O)CC[C@@]2(C)[C@@H]1CC(Nc1ccc(S(=O)(=O)Nc2nccc(C)n2)cc1)C1=CCOC1=O (stereo not given in full),41.5%
15,COc1cc2c(c(OC)c1OC)CCC(c1cccc(C(=O)Nc3ccc([N+](=O)[O-])cc3)c1)O2 (stereo not given),27.1%
16,CS(=O)(=O)Nc1cc(-c2ccc3ncnc(Nc4cccc(Cl)c4)c3c2)cnc1Cl,-2.27% (active)
17,CN(C)CC1C(=O)O[C@H]2[C@H]1CC/C(COC(=O)NCc1ccc(Cn3c(=O)sn(CCCI)c3=O)cc1)=C\CC[C@@]1(C)O[C@@H]21 (stereo not given in full),66.5%
18,O=C(/C=C/c1ccc(Cl)cc1)c1ccc(Nc2ccnc3cc(Cl)ccc23)cc1,70.9%
19,COC(=O)c1c(C(=O)OC)c2ccc3c4ncccc4ccc3n2c1C(=O)c1ccc(C)cc1,86.6%
20,c1ccc2cc(Cn3cc[n+](Cc4ccc5ccccc5c4)c3)ccc2c1,15.4%
